The compounds below were run on LYN. Conditions: concentration: 1 μM, replicates: in singlicate; n = 1.
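Further: KINOMEscan kinase panel screen.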

Point of comparison: `Fc1ccc(-c2nn3cccc(F)c3c2-c2ccncc2)cc1` [GW475620], “%Inh” value 6%. Against it:
- CC(=O)c1cccc(NC(=O)NC2CCN(c3ccnc(Nc4ccc(F)cc4)n3)C2)c1 (stereo not drawn) [GSK1379710] — lower, 0%
- O=C1NC(=O)C(c2ccc(Cl)cc2)=C1Nc1cccc(Cl)c1 [SB-317651] — higher, 22%
- Cc1ccc(NC(=O)Nc2ccccc2F)cc1-c1ccc(C(=O)Nc2ccncc2)cc1 [GSK1398477] — higher, 47%
- Cc1ccc(NC(=O)c2ccc(Cl)cc2)cc1-c1ccc(C(=O)Nc2ccncc2)cc1 [GSK1398467] — higher, 30%
- Cc1ccccc1-c1cc(-c2c[nH]nc2-c2ccccn2)ccn1 [GW680061] — lower, 0%
- CC[C@@H]1CO[C@H](C(=O)Nc2ccccc2)CN1c1cc(-c2ccc3c(N)n[nH]c3c2)nc(NC)n1 [GSK2376236] — lower, 0%
- COc1ccc(CSc2nnc(-c3ccc4ncsc4c3)o2)cc1C(F)(F)F — lower, 0%
- Cc1ccc(-c2nc(Nc3ccncc3)c3ccccc3n2)s1 [GSK189015] — lower, 0%
- Cc1ccccc1Cn1ccn2c(=O)cc(N3CCOCC3)nc12 [GSK2269905] — lower, 0%
- CS(=O)(=O)CCNCc1nc(-c2ccc3ncnc(Nc4ccc5c(cnn5Cc5ccccc5)c4)c3c2)cs1.Cl.Cl [GW569716] — lower, 0%
- Cc1nccc(-c2c(-c3ccc(F)cc3)ncn2CCCN2CCOCC2)n1.Cl [SB-282975] — higher, 9%
- Cn1cncc1C(=O)NC1CCN(c2ccnc(Nc3ccc(F)cc3)n2)C1 (stereo not drawn) [GSK1379717] — lower, 0%
- CN1c2ccc(-c3ccc(C(N)=O)cc3)cc2-c2[nH]ncc2S1(=O)=O — lower, 0%
- CC(C)c1cc(-c2ccc3c(N)n[nH]c3c2)nc(N)n1 [GSK2250882] — lower, 0%
- O=C(Nc1n[nH]c2nc(-c3cccs3)c(Br)cc12)C1CC1 [SB-735297] — higher, 15%
- Cc1ccc(NC(=O)Nc2ccc(Cl)cc2)cc1-c1ccc(C(=O)Nc2ccncc2)cc1 [GSK1398472] — higher, 30%
- CC(C)c1ccc(O)cc1Nc1ccnc2ccc(C(F)(F)F)cc12 [GW482059] — lower, 0%
- Fc1ccc(-c2nc3n(c2-c2ccncc2)CCS3)cc1 [GI98581] — lower, 0%
- O=C(Nc1n[nH]c2cc(-c3ccsc3)ccc12)C1CC1 [SB-732932] — lower, 4%
- Cc1cnc(N)c(/C=C/c2cncc(C(=O)NCCc3ccc(Cl)cc3Cl)c2)c1.Cl [GSK190937] — higher, 20%
- CC(=O)c1c(C)c2cnc(Nc3ccc(N4CCNCC4)cn3)nc2n(C2CCCC2)c1=O — lower, 0%
- COc1ccc2cc(-c3nc(-c4ccccc4C(C)C)[nH]c3-c3ccncc3)ccc2c1 [SB-660566] — higher, 20%
- CCc1ccc(-c2ccc3c(c2)-c2n[nH]cc2S(=O)(=O)N3C)cc1 — lower, 0%
